Laboratory results: ChEMBL document CHEMBL3988442, “University of Dundee, Small-Polar-MMV Screening Library” (2021)
Screen size: about 48,000 compounds; about 13,000 (27%) showed an effect of 50% or more. The list shows a part of the results.

Tested on: Wolbachia pipientis
Experiment: Anti-Wolbachia Cell-Based Screen
Type: functional
Design: scale not given: in the data most compounds retested in dose-response had high values
Details: 5 µM

| SMILES | Percent Effect |
| --- | --- |
| Cc1cc(C)nc(C2CCN(c3ccncn3)C2)n1 (stereo not drawn) | 136% |
| Cc1noc(C)c1CCc1nc(C2CCOC2)no1 (stereo not drawn) | 100.6% |
| CC(C)Oc1ncccc1CNC(=O)N1CCC(C(N)=O)C1 (stereo not drawn) | -8.219% |
| CC(C)CCN1CC[C@H](c2nnc(Cc3c[nH]c4ccccc34)o2)C1 | -3.447% |
| Fc1cccc(-n2nc(C3CC3)nc2CCn2cnnn2)c1 | -8.194% |
| NC(=O)c1nc2c(s1)CCN(Cc1ccccc1)CC2.O=C(O)C(F)(F)F | -10.1% |
| CCc1ccc(C(=O)N(c2cccnc2)C(C)C)cc1S(C)(=O)=O | -4.905% |
| O=C(c1cccc(C(F)(F)F)c1)N1CC(=O)N(C2CCC2)CC(O)C1 (stereo not drawn) | 119.9% |
| CCc1nc(C2CCCN2C(=O)CCCOc2cccc(F)c2)no1 (stereo not drawn) | -10.09% |
| Cc1cc(C)n(CCC2CC(=O)Nc3cc4[nH]ncc4cc32)n1 (stereo not drawn) | 5.657% |
| Cc1ccc(-c2cnnc(NCC3CCOCC3)n2)o1 | -4.072% |
| COc1cccc(Cn2cccc(C#N)c2=O)c1 | -6.219% |
| CN(C)CCOCC1CN(C(=O)c2ccsc2)Cc2ccnn2C1.O=C(O)C(F)(F)F.O=C(O)C(F)(F)F (stereo not drawn) | -7.951% |
| CC(C)c1nc(C2CCCN2C(=O)c2ccc(N(C)C)nn2)no1 (stereo not drawn) | 2.138% |
| CS(=O)(=O)N1CCCCCC1C1CCN(c2ncccn2)CC1 (stereo not drawn) | -4.856% |
| CC(NC(=O)NCC(C)(C)O)c1ccc(-c2cncnc2)cc1 (stereo not drawn) | -6.963% |
| NC(=O)c1cccc(CNC(=O)NCCOc2ccc(F)c(F)c2)c1 | 0.2822% |
| CN(C)C(=O)c1cccnc1-c1ccc2c(c1)OCO2 | -0.5608% |
| Cc1nc(CN2CC[C@H](OCC3CC3)[C@@H]2Cc2cccnc2)cs1.O=C(O)C(F)(F)F.O=C(O)C(F)(F)F | 110.4% |
| CC(C)NC(=O)c1ccc2c(c1)nc1n2CCN(c2ccccc2)C1 | 20.1% |
| CC(=O)Nc1nc(C(=O)NC(C)c2cccnc2)cs1 (stereo not drawn) | -4.684% |
| Cc1nc(-c2ccccc2)sc1CSCCS(C)(=O)=O | 5.255% |
| CC(=O)N1CCC(NC(=O)Cc2csc(C(C)(C)C)n2)CC1 | -8.702% |
| CC1CCCCN1C(=O)c1nc2c(n1C(C)C)CCN(C)C2.O=C(O)C(F)(F)F (stereo not drawn) | 0.8763% |
| Nc1nc2c(c(NC(=O)Nc3cccc(Cl)c3)n1)CCCC2 | 7.303% |
| Cc1cnn(CCC(=O)N2CCCC(c3nc(C)no3)C2)c1 (stereo not drawn) | 6.871% |

| SMILES | Percent Effect |
| --- | --- |
| Cc1ccccc1C(=O)N1CCO[C@H]2[C@H](OCCN(C)C)CC[C@@H]21.O=C(O)C(F)(F)F | 99.34% |
| CCOCCn1nc(C)cc1C(=O)N1CCN(C(C)C)C(CC)C1 (stereo not drawn) | 12.32% |
| CCCc1c(C2CCOC(C)(C)C2)nc(N)c(C#N)c1-c1cnn(C)c1 (stereo not drawn) | 105.7% |
| Cc1nnc(N2CCC(CCn3ccnc3C)CC2)o1 | 2.305% |
| Cn1cnc2c1C(COCc1ccccc1)N(Cc1ccccn1)CC2.O=C(O)C(F)(F)F.O=C(O)C(F)(F)F (stereo not drawn) | 9.45% |
| O=S1(=O)NCC2(CCN(Cc3ccncc3)CC2)Oc2ncccc21 | 130.7% |
| Cc1ccc(S(=O)(=O)NCCCN2CCC(O)CC2)cc1Cl | 11.47% |
| COc1ccc2c(c1)CN(c1nc(C)cc(C)n1)CC2 | -6.244% |
| O=C(CCCNC(=O)NCC1CCCO1)Nc1ccc(Cl)cc1 (stereo not drawn) | 100.3% |
| O=C(NCc1cc(O)ncn1)C1CCOc2ccccc2C1 (stereo not drawn) | 8.885% |
| Cn1c(N)nnc1SCc1ccc(Cl)cc1Br | -13.54% |
| Cc1cnc(CNC(=O)NCc2cccnc2N(C)C)s1 | -3.719% |
| CCOc1cccc(NCc2cnc(N3CCN(C)CC3)nc2)n1 | 6.944% |
| COC(=O)C(C)(C)NC(=O)c1cc(COc2ccccc2OC)[nH]n1 | -6.385% |
| COc1ncccc1NC(=O)N1CCC(c2ccc(O)cc2)CC1 | -2.726% |
| CNC(=O)c1cccc(CN2CCN(c3ccncc3)CC2)c1 | 83.93% |
| COc1cccc(OCCNCc2ccccc2)c1.O=C(O)C(=O)O | 105.9% |
| CCc1noc(C(C)N2CCN(Cc3noc(C4CC4)n3)CC2)n1 (stereo not drawn) | 3.435% |
| CCCc1nc(Cn2c(=O)n(C)c3ccccc32)no1 | -1.157% |
| CCN(CC)S(=O)(=O)CCNC(=O)c1cc2cccc(F)c2o1 | -15.07% |
| Cn1ncc2c(N[C@@H]3CS(=O)(=O)C[C@H]3O)nc(C(C)(C)C)nc21 | -3.65% |
| CC(C)c1noc(CN(CCC2CCCCC2)CC(N)=O)n1 | 116.2% |
| O=C(CC1CCCO1)NCCc1ccccc1Br (stereo not drawn) | -5.645% |
| NC(=O)C1(CNCc2csc(-c3cccs3)n2)CCOCC1 | -0.8866% |
| O=C(O)C(F)(F)F.O=C1[C@H]2CN(CC3CCOCC3)C[C@H]2CN1c1ccsc1 | -12.76% |
| CCc1sc(-c2nnc(CNCCn3cccn3)o2)cc1C | -1.143% |

| SMILES | Percent Effect |
| --- | --- |
| NS(=O)(=O)CCNC(=O)c1nnn(-c2ccc(F)cc2)c1C1CC1 | 1.057% |
| CN1CCN([C@@H]2CCN(CC3=Cc4cc(Cl)ccc4OC3)C[C@H]2O)CC1 | -16.81% |
| COCCc1noc(C2CCN(C(=O)Nc3cccs3)CC2)n1 | -7.09% |
| CC(C)CN1CCC(C(=O)NCCNC(=O)c2ccco2)CC1 | -4.338% |
| F[C@@H]1CN(CC2CC2)C[C@@H]1OCc1nc2ccccc2o1 | -15.91% |
| COc1cccc(CN2CC(O)CN(C(=O)C3CCC3)CC2=O)c1OC (stereo not drawn) | 107.9% |
| O=C1COc2cc(S(=O)(=O)NCCC3=CCCCC3)c(Br)cc2N1 | 12.05% |
| CCCn1cc(C(=O)N2CCCC(c3nccn3CCOC)C2)c(C)n1 (stereo not drawn) | 0.1706% |
| c1ccc(Cn2ccnc2CNC2CCCOc3ccccc32)cc1 (stereo not drawn) | -11.7% |
| CCS(=O)(=O)N1CCCC2(CCCN2Cc2cccc(F)c2)C1.O=C(O)C(F)(F)F (stereo not drawn) | -5.383% |
| COC(C)c1cccc(NC(=O)N(CCC#N)Cc2ccccn2)c1 (stereo not drawn) | 1.571% |
| Cc1nc(CNC(C)c2cccc(N3CCCC3=O)c2)cs1.Cl (stereo not drawn) | -6.766% |
| Cc1nc(NCCN2CCCC2=O)cc(C2CN(C)CCO2)n1 (stereo not drawn) | 121.4% |
| CO[C@H]1CC[C@H]2[C@H]1OCCN2Cc1ccc(F)cc1.O=C(O)C(F)(F)F | 91.7% |
| Cc1nc(C(C)(C)C)sc1C(=O)NCCn1cccn1 | 3.617% |
| COc1cc(N2CC[C@@H]3O[C@H](C(=O)N(C)C)C[C@@H]32)ncn1.O=C(O)C(F)(F)F | 99.56% |
| Cc1ccnc(N2CCN(C[C@]3(O)CCCN4CCCC[C@@H]43)CC2)c1 | -8.166% |
| COc1ncc(NS(=O)(=O)c2ccc(OC)c(C)c2)c(OC)n1 | -43.62% |
| Cc1noc2nc3c(c(C(=O)/N=c4\[nH]ncs4)c12)CCC3 | 123.1% |
| O=C(O)C(F)(F)F.O=S(=O)(C1CC1)N1CCc2ncnc(N3CCCC3)c2CC1 | 105.6% |
| O=C(CSc1ccc2c(c1)OCCO2)NS(=O)(=O)c1ccccc1Br | -0.599% |
| Cc1cc(F)ccc1S(=O)(=O)NCc1cccc(C(=O)N2CCCC2)c1 | 0.7357% |
| CNC(=O)c1cnc2c(C)csc2c1 | 142.5% |
| Cc1ncsc1CCN(C)C(=O)CN1CCOC1=O | 2.507% |
| CC(C)NC(=O)C1Cc2nc(-c3ccsc3)sc2N1CC1CC1 (stereo not drawn) | 78.87% |
| CCNC(=O)NC(=O)CN(CC(C)O)c1ccccc1 (stereo not drawn) | -6.081% |

| SMILES | Percent Effect |
| --- | --- |
| O=C(NCCCO)c1cnc(-c2ccccc2)nc1O | -7.002% |
| O=C(C1CCCN(Cc2cccnc2)C1)N1CCc2sccc2C1 (stereo not drawn) | 6.643% |
| Cc1sc(Br)cc1S(=O)(=O)NCCN.Cl | -12.99% |
| COc1ccc(F)c(CN2CCC3(CCC(=O)N(CC(N)=O)C3)CC2)c1 | 10.55% |
| COc1cccc(N2CCC(N3C[C@@H](NC(C)=O)[C@H](C(C)C)C3)CC2)c1 | 4.736% |
| O=C(C1CC1)N1CCN(C(=O)C2CC(=O)N(c3ccccc3Br)C2)CC1 (stereo not drawn) | 9.914% |
| CC(=O)N1CCN(CC2CCOc3ccccc3C2)CC1 (stereo not drawn) | -15.11% |
| O=C(Cc1ccc2c(c1)OCCO2)N1CCCC(n2cncn2)C1 (stereo not drawn) | 8.803% |
| CCC(CC)c1cc(CNC(=O)N2CCC[C@@H]2CO)on1 | -2.754% |
| CC(C)N1CCN(C(=O)c2ccccc2NCc2cccnc2)CC1 | 80.75% |
| COc1ccc(NC(=O)N2CCOCC(CN(C)C)C2)c(C)c1 (stereo not drawn) | -4.922% |
| OC1CCCOC12CCN(CCCOc1ccccc1F)CC2 (stereo not drawn) | 114.2% |
| CC(C)COCC1CN(Cc2cnn(C)c2)Cc2ncn(C)c21 (stereo not drawn) | 123.1% |
| COc1ccccc1CCN(C)C(=O)NC(C)c1nncn1C (stereo not drawn) | 3.532% |
| CC1CN(C)CCN1C(=O)NCCCn1ccnc1 (stereo not drawn) | 19.65% |
| Cc1cc(N(C)C)nc(C2COCCN2Cc2nccn2C)n1 (stereo not drawn) | 106.8% |
| COc1ccccc1-n1cc(C(=O)NCCn2nc(C)nc2C)cn1 | 116.2% |
| CC(C)n1c(C2CCCN(CC(=O)NC3CC3)C2)nc2ccccc21 (stereo not drawn) | -1.015% |
| COc1c(CNCc2ccccc2-n2ccnc2)c(C)nn1C | -0.9457% |
| Cc1cccc2cc(C(=O)N3CCN(S(=O)(=O)N(C)C)CC3)n(C)c12 | -7.336% |
| CCCc1nc(C)c(C(=O)NCCn2ccnc2)s1 | -2.524% |
| CCc1nnc2n1CCN(C(=O)c1ccc3nc(C)c(C)nc3c1)C2 | 6.266% |
| O=C(c1ccc(=O)[nH]n1)N1CCNCC1c1ccccc1 (stereo not drawn) | 145.5% |
| Cn1nc(C2CN(S(C)(=O)=O)C2)c2nccnc21 | 134.2% |
| COc1ccccc1N1CCCC(NC(=O)Nc2cccnc2)C1 (stereo not drawn) | -7.582% |
